# Test results from PubChem BioAssay (NCATS).
# “And” between values parts separate entries of the source, which are not always exact repeats. Equal values may be shown once. Records with an inconclusive call do not appear. Where a call stands in place of a potency, no number is given. The source made the active and inactive calls. Unless noted, calls follow the shape of the full dose curve.
# Tests used:
# [1] = MultiTox-Fluor Cytotoxicity Assay - LYMP1-001 - Live Cells (AID 947; active = well fitted curve in the direction sought with a large enough effect; an effect the other way counts as inactive or inconclusive)
# [2] = Cell Viability - LYMP2-015 (AID 971; active = well fitted curve in the direction sought with a large enough effect; an effect the other way counts as inactive or inconclusive; also: nearly all actives have a fitted effect of over 55% in size)
# Outline: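 Human lymphoblastoid cells (2500/well) in complete medium were preincubated 5 hr at 37 C, then compound-treated 24 hr at 37 C. Intracellular ATP was read by CellTiter-Glo luminescence after 30 min at room temperature; AC50 came from Hill-equation concentration-response fits.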
# [3] = Cell Viability - LYMP2-024 (AID 988; active = well fitted curve in the direction sought with a large enough effect; an effect the other way counts as inactive or inconclusive; also: nearly all actives have a fitted effect of over 60% in size)
# Outline: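 Human lymphoblastoid cells (2500/well) in complete medium were preincubated 5 hr at 37 C, then exposed to compounds for 24 hr at 37 C. Intracellular ATP was read by CellTiter-Glo luminescence; AC50 from Hill-equation fits of concentration-response data.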
# [4] = target: Estrogen receptor (Homo sapiens) (UniProt P03372); test: qHTS assay for small molecule antagonists of estrogen receptor alpha signaling (AID 588513; active = well fitted curve in the direction sought with a large enough effect in the signal ratio, with a control signal flat, not every such curve was filed as active; the % refers to the signal ratio)
# Outline: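 Fluorescence from CCF4 substrate after 2 h at room temperature gave reporter activity; cells had been exposed to compound and 0.5nM 17-beta-estradiol for 18 h at 37 C. Hill-equation fitting yielded IC50 and maximal response.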
# [5] = target: Peroxisome proliferator-activated receptor gamma (Homo sapiens) (UniProt P37231); test: qHTS assay for small molecule agonists of peroxisome proliferator-activated receptor gamma signaling (AID 588536; active = well fitted curve in the direction sought with a large enough effect in the signal ratio, with a control signal flat, not every such curve was filed as active; the % refers to the signal ratio)
# Outline: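 HEK293 UAS-bla reporter line, 1% charcoal/dextran FBS; titration, 16 h, 37 C; CCF4 loading 2 h RT; fluorescence 460/530 nm. Normalized to rosiglitazone 2 uM = 100%, DMSO = 0%.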
# [6] = target: Thyroid hormone receptor beta (Homo sapiens) (UniProt P10828); test: qHTS assay for small molecule agonists of thyroid hormone receptor beta signaling (AID 588545)
# Outline: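 HEK 293 TR-UAS-bla; agonist mode; 18 hrs, 37 C; CCF4, ex 405/em 460 and 530 nm; norm. T3 10 nM = 100%, DMSO = 0%; Hill fit → EC50, efficacy.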
# [7] = target: Thyroid hormone receptor beta (Homo sapiens) (UniProt P10828); test: qHTS assay for small molecule antagonists of thyroid hormone receptor beta signaling (AID 588547; active = well fitted inhibition curve with a large enough effect in the signal ratio, with a control signal flat, not every such curve was filed as active; the % refers to the signal ratio;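 also: cells stimulated with 0.4 nM T3 agonist during compound exposure; series mostly up to about 77 µM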); conditions: TR-UAS-bla HEK293, beta-lactamase ratio, antagonist mode, 18 h
# Outline: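 Inhibition of T3-driven (0.4nM final) beta-lactamase reporter activity was measured over 0.59 nM to 92 uM compound after 18 h at 37 C. The cells were GripTite HEK293 TR-UAS-bla in charcoal/dextran-stripped serum, with CCF4 ratio read-out and IC50 from Hill fits.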
# [8] = qHTS assay for small molecule agonists of the antioxidant response element (ARE) signaling pathway (AID 651741; active = well fitted activation curve with a large enough effect in the signal ratio; the % refers to the signal ratio; also: potency is read from the fitted curve at half-maximal effect)
# Outline: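 Seeding 2,000 ARE-bla HepG2 cells per well preceded a 5 h incubation at 37 C/5% CO2 and a 16 h compound exposure at 37 C. Beta-lactamase reporter activity was then quantified by fluorescence after 2 h with LiveBLAzer B/G FRET substrate.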
# [9] = qHTS assay for small molecule activators of the p53 signaling pathway (AID 651743; active = well fitted activation curve with a large enough effect in the signal ratio, not every such curve was filed as active; the % refers to the signal ratio; also: series mostly up to about 92 µM); conditions: HCT-116 p53RE-bla, beta-lactamase FRET ratio, 16 h; activation: stronger effect = higher value
# Outline: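 Screen for p53 pathway agonists uses stably transfected p53RE-bla HCT-116 cells, 4,000 per well, treated 16 h at 37 C with compounds in DMSO.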
# [10] = target: Glucocorticoid receptor (Homo sapiens) (UniProt P04150); test: qHTS assay for small molecule agonists of glucocorticoid receptor signaling (AID 588532; active = well fitted curve in the direction sought with a large enough effect in the signal ratio, with a control signal flat; the % refers to the signal ratio); conditions: HeLa MMTV-bla, beta-lactamase ratio, agonist, 18 h; stronger effect = higher value; percent of dexamethasone control, DMSO zero
# Outline: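 Quantitative HTS using CellSensor MMTV-bla HeLa cells in charcoal/dextran-treated serum; compounds tested up to 92 uM. After 18 h at 37 C, CCF4 dye reported reporter induction.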
# [11] = target: Glucocorticoid receptor (Homo sapiens) (UniProt P04150); test: qHTS assay for small molecule antagonists of glucocorticoid receptor signaling (AID 588533; active = well fitted inhibition curve with a large enough effect in the signal ratio, with a control signal flat, not every such curve was filed as active; the % refers to the signal ratio;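 also: cells stimulated with 2 nM dexamethasone as agonist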)
# Outline: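 Antagonist-mode qHTS: compound titrations added to GRE-bla HeLa cells, then dexamethasone 2 nM final; 18 h, 37 C. CCF4 FRET fluorescence normalized to dexamethasone and DMSO; IC50 from Hill fit.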
# [12] = qHTS assay for small molecule antagonists of peroxisome proliferator-activated receptor delta signaling (AID 588535; active = well fitted inhibition curve with a large enough effect in the signal ratio, with a control signal flat, not every such curve was filed as active; the % refers to the signal ratio;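 as to max response: cells co-treated with a PPAR-delta agonist as stimulator during compound exposure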); conditions: HEK293T PPARd-UAS-bla, beta-lactamase FRET ratio, 18 h; 460 nm channel
# Outline: (§1)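 Cell-based beta-lactamase assay in antagonist mode: 4000 HEK293T PPAR-delta-UAS-bla cells per well, 5 hr preincubation then 18 hr compound incubation at 37 C. IC50 obtained by Hill equation fitting.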
# [13] = target: Peroxisome proliferator-activated receptor delta (Homo sapiens) (UniProt Q03181); test: as above
# Outline: as §1
# [14] = target: Peroxisome proliferator-activated receptor gamma (Homo sapiens) (UniProt P37231); test: qHTS assay for small molecule antagonists of peroxisome proliferator-activated receptor gamma signaling (AID 588537; active = well fitted inhibition curve with a large enough effect in the signal ratio, with a control signal flat, not every such curve was filed as active; the % refers to the signal ratio;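 also: reporter cells co-stimulated with 50 nM rosiglitazone agonist during compound treatment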)
# Outline: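 Inhibitors of agonist-stimulated UAS-bla reporter activity were sought in HEK293 cells; rosiglitazone (50 nM) defined full signal and DMSO baseline. Curves fitted to Hill model gave IC50 and efficacy.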
# [15] = target: Voltage-gated inwardly rectifying potassium channel KCNH2 (Homo sapiens) (UniProt Q12809); test: qHTS Assay for Small Molecule Inhibitors of the Human hERG Channel Activity (AID 588834; active = well fitted curve in the direction sought with a large enough effect; an effect the other way counts as inactive or inconclusive;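 also: top concentration of the series differs between compounds; lower thallium flux fluorescence means stronger hERG block; nearly all actives have a fitted effect of over 50% in size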)
# Outline: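 hERG-BacMam U2OS, 2000 cells/well; 0.7X FluxOR loading 1 hr RT dark; cpd ~10 min 37 °C; stim buffer; FDSS fluorescence 2 min @ 1 s; AC50 Hill fit.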
# [16] = qHTS assay for small molecule activators of the nuclear factor-kappa B (NF-kB) signaling pathway (AID 651749; active = well fitted activation curve with a large enough effect in the signal ratio; the % refers to the signal ratio; also: series mostly up to about 77 µM); conditions: NF-kB-bla ME-180 cells, beta-lactamase FRET ratio, 16 h; stronger effect = higher value
# Outline: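 Stably transfected ME-180 line; NF-kB response element upstream of beta-lactamase. Treatment: compound or DMSO, 16 hr. Detection: fluorescent FRET substrate.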
# [17] = target: Vitamin D3 receptor (Homo sapiens) (UniProt P11473); test: qHTS assay for small molecule antagonists of vitamin D receptor signaling (AID 588541);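 also: receptor activated by calcitriol during compound treatment; series mostly up to about 77 µM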
# Outline: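 Antagonist-mode beta-lactamase reporter assay: HEK293T VDR-UAS-bla cells were exposed to titrated compound alongside 1-alpha,25-dihydroxyvitamin D3 at 3 nM final for 16 h. Values were normalized to the 50 nM agonist control and DMSO basal, with IC50 and efficacy from Hill equation fits.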
# [18] = qHTS assay for small molecule disruptors of the mitochondrial membrane potential - 1 hr assay (AID 651754); also: nearly all actives have a fitted effect of over 35% in size
# Outline: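 HepG2 cells, attached overnight at 37C, were exposed to compound or DMSO vehicle for 1 hr at 37C, 5% CO2, then stained with Mito-MPS dye for 30 min. Red aggregate versus green monomer fluorescence reports membrane potential.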
# [19] = target: Bile acid receptor (Homo sapiens) (UniProt Q96RI1); test: qHTS assay for small molecule agonists of farnesoid X receptor signaling (AID 588527); conditions: HEK293T FXR-UAS-bla, beta-lactamase ratio, 16 h; stronger effect = higher value; also: series mostly up to about 77 µM
# Outline: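 Quantitative HTS used FXR-UAS-bla HEK293T cells with 16 h compound incubation at 37 C. EC50 values came from concentration-response curves normalized to chenodeoxycholic acid.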
# [20] = target: Peroxisome proliferator-activated receptor delta (Homo sapiens) (UniProt Q03181); test: qHTS assay for small molecule agonists of peroxisome proliferator-activated receptor delta signaling (AID 588534)
# Outline: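 Cell-based beta-lactamase reporter assay run in agonist mode: cells seeded and incubated 5 hrs at 37 C, compounds added and incubated 18 hrs at 37 C. CCF4 dye fluorescence read after 2 hrs at RT; EC50 and efficacy from Hill fits.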
# Chain of Peroxisome proliferator-activated receptor gamma (Homo sapiens) (P37231 whole entry, looked up): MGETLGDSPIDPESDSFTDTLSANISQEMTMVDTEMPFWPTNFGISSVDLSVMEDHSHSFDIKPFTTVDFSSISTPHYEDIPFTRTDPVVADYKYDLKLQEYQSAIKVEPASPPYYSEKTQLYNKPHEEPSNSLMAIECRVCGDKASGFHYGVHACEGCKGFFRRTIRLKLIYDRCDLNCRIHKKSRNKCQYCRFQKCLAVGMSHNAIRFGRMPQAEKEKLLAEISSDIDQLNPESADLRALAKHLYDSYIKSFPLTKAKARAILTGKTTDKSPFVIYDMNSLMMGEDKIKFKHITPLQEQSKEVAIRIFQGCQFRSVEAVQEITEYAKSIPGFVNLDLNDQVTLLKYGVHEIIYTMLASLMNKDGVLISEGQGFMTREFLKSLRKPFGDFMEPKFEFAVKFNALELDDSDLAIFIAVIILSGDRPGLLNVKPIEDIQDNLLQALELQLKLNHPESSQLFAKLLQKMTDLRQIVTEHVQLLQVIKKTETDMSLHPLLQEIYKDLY
# Chain of Peroxisome proliferator-activated receptor delta (Homo sapiens) (Q03181 whole entry, looked up): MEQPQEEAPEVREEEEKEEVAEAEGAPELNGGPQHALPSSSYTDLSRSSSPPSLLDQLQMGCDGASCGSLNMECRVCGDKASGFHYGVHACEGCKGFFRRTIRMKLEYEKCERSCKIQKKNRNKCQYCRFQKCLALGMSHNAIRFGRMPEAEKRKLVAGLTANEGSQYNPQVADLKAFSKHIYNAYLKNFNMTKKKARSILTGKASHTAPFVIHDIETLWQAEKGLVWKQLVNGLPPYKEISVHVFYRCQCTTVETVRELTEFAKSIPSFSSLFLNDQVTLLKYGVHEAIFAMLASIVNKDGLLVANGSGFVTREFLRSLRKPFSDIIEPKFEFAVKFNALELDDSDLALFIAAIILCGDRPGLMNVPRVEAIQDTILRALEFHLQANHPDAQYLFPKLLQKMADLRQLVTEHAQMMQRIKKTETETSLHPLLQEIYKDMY
# Chain of Thyroid hormone receptor beta (Homo sapiens) (P10828 whole entry, looked up): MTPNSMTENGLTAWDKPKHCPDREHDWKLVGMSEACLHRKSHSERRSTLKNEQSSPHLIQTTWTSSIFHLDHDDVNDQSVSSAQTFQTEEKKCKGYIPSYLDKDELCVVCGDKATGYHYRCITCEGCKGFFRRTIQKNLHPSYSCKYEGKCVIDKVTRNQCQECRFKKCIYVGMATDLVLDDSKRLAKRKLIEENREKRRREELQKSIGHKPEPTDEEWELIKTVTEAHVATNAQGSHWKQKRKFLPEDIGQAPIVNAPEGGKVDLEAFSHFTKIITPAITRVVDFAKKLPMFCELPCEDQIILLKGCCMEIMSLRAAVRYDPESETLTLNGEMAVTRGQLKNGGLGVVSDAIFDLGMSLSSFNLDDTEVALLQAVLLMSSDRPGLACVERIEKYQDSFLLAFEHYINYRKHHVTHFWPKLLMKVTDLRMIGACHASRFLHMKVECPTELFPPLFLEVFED
# Chain of Voltage-gated inwardly rectifying potassium channel KCNH2 (Homo sapiens) (Q12809 whole entry, looked up): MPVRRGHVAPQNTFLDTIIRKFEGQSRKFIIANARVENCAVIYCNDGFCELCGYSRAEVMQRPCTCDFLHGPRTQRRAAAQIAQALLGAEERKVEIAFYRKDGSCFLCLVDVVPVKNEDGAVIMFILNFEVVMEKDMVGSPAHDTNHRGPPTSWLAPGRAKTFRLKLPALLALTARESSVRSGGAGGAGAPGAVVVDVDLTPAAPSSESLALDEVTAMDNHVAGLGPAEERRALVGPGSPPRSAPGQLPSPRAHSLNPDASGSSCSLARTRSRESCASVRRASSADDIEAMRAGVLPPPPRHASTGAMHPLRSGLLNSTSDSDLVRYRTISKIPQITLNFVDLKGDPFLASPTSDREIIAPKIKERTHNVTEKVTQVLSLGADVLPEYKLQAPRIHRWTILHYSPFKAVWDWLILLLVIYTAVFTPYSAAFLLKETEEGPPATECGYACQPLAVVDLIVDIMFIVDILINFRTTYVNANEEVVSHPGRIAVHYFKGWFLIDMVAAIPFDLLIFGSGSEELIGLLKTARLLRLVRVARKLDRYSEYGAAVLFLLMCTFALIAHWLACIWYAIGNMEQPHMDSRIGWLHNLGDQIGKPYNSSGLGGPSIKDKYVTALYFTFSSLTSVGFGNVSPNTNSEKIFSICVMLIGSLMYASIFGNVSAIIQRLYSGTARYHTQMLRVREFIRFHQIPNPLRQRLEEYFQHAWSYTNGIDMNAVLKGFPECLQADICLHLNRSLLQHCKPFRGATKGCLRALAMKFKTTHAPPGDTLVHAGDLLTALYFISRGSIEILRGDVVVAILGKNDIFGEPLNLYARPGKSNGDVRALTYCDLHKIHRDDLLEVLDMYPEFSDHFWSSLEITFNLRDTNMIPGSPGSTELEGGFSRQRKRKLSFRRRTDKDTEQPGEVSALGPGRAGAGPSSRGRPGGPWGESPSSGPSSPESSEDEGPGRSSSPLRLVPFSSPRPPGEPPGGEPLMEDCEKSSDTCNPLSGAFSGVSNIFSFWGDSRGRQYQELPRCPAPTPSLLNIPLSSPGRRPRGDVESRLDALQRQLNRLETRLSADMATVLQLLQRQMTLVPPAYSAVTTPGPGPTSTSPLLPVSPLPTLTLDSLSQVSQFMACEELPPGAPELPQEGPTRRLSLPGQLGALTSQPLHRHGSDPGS
# Chain of Bile acid receptor (Homo sapiens) (Q96RI1 whole entry, looked up): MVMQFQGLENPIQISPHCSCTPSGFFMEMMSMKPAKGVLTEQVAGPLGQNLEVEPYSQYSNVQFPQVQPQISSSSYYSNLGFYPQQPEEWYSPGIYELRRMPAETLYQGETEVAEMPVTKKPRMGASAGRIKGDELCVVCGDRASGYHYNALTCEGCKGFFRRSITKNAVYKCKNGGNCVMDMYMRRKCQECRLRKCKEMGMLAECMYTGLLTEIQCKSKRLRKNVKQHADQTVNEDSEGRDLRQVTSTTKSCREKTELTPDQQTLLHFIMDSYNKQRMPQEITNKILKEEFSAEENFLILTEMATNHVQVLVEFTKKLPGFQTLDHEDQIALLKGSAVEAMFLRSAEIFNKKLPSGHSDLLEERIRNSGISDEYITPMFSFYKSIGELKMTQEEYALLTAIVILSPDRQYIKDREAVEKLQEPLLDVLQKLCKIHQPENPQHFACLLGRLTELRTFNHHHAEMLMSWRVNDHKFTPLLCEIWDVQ
# Chain of Estrogen receptor (Homo sapiens) (P03372 whole entry, looked up): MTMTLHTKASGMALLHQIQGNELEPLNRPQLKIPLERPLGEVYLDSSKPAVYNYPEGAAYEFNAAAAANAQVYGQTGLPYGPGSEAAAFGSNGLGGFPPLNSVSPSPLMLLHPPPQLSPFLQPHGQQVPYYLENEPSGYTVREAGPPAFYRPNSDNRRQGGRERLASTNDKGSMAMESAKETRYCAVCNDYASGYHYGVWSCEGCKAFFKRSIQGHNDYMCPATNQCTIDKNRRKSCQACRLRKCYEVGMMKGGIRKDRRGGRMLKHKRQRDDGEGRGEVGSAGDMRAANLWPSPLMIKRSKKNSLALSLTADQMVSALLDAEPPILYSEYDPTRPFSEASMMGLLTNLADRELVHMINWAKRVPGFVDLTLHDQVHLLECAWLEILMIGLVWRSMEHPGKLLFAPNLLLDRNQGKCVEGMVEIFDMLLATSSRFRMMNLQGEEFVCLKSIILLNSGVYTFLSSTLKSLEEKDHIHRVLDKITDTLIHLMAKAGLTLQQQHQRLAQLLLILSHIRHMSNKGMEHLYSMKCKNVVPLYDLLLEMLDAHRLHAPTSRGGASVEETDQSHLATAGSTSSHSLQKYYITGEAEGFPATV
# Chain of Glucocorticoid receptor (Homo sapiens) (P04150 whole entry, looked up): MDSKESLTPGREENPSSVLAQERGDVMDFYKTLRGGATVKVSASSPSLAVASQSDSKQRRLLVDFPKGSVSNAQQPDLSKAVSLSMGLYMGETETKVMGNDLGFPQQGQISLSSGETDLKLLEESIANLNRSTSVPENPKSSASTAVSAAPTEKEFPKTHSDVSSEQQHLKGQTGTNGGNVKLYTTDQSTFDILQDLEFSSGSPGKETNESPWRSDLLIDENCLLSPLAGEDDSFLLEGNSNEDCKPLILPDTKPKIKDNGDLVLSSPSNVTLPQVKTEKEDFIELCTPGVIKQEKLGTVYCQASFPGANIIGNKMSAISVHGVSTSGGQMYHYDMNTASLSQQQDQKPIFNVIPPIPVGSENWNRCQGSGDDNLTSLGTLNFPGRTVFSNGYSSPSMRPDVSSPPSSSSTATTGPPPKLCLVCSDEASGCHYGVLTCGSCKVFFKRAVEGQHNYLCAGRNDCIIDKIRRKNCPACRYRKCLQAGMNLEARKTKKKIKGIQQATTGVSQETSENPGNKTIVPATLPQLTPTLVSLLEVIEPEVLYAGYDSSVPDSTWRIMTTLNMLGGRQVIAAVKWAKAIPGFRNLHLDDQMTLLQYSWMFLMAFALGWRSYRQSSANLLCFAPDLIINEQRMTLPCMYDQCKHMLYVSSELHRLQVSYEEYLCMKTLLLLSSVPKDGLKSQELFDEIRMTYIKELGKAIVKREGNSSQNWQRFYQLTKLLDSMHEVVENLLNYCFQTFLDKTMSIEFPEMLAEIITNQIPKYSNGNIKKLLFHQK
# Chain of Vitamin D3 receptor (Homo sapiens) (P11473 whole entry, looked up): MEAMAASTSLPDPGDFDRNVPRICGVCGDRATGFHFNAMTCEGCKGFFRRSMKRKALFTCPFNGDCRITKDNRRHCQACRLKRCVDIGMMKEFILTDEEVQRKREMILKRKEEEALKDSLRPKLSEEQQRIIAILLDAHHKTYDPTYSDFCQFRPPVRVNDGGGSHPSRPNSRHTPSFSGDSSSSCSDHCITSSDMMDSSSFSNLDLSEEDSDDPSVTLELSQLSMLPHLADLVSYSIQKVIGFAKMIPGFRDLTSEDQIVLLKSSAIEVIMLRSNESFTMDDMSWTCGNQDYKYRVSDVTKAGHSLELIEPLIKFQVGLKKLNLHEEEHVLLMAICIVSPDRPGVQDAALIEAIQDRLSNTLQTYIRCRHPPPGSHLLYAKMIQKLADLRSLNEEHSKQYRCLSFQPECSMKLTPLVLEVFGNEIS
Structure (SMILES),outcome [1],Potency [2],Potency [3],Potency [4],outcome [5],Potency [6],activity change % (negative = inhibition) [7],Potency [8],activation [9],activation [10],outcome [11],max response [12],outcome [13],Potency [14],Potency [15],activation [16],outcome [17],Potency [18],activation [19],outcome [20]
O=[N+]([O-])c1ccccc1-c1ccccc1,inactive,inactive,inactive,inactive,inactive,inactive,-0.648% (inactive),inactive,-1.36% (inactive),–,–,–,–,–,–,–,–,–,–,–
C=CC(=O)OCC(C)C,inactive,inactive,inactive,inactive,inactive,inactive,-1.18% (inactive),inactive,-0.853% (inactive),-2.2% (inactive),inactive,-6.69%,inactive,inactive,inactive,0.0391% (inactive),–,–,–,–
Oc1c(Cl)cccc1Cl,–,inactive,–,inactive,inactive,inactive,-18.9% (inactive),–,–,–,–,38.7%,inactive,–,inactive,-0.406% (inactive),inactive,inactive,–,–
C/C=C/CC#N,inactive,inactive,inactive,inactive,inactive,inactive,15.6% (inactive),–,–,–,–,-4.54%,inactive,–,inactive,1.19% (inactive),–,inactive,-1.31% (inactive),–
CCOC(=O)CBr,–,inactive,inactive,–,inactive,inactive,–,inactive,-2.17% (inactive),–,–,-11.7%,–,–,inactive,-0.133% (inactive),inactive,inactive,0.321% (inactive),–
Cc1ccc(N)c(C)c1,inactive,–,inactive,–,inactive,inactive,2.7% (inactive),–,–,-0.661% (inactive),inactive,14.7%,inactive,inactive,inactive,–,inactive,inactive,3.12% (inactive),–
C=CC(=O)OC,–,inactive,inactive,–,inactive,–,–,inactive,-0.53% (inactive),–,–,–,–,inactive,inactive,-0.11% (inactive),inactive,inactive,1.11% (inactive),inactive
CC(C)[C@]12CC(=O)[C@H](C)[C@H]1C2,inactive,inactive,–,–,inactive,inactive,–,inactive,–,–,–,17.2% and -10.4%,inactive,inactive,inactive,-0.354% (inactive) and -5.97% (inactive),inactive,inactive,-2.27% (inactive) and 5.04% (inactive),inactive
Nc1ccc2ccccc2c1,inactive,inactive,inactive,inactive,–,inactive,-16.4% (inactive),–,–,–,–,–,–,–,inactive,–,inactive,inactive,–,–
CCCBr,–,–,inactive,inactive,–,inactive,3.13% (inactive),–,-0.771% (inactive),-1.9% (inactive),–,–,–,inactive,inactive,–,inactive,inactive,-1.67% (inactive),–
CC(C)(C)C(O)(CCc1ccc(Cl)cc1)Cn1cncn1 (stereo not drawn),–,inactive,–,–,inactive,inactive,-8.05% (inactive) and 4.64% (inactive),inactive,-3.53% (inactive) and -2.93% (inactive),3.38% (inactive) and -5.28% (inactive),inactive,-43.6% and 58.8%,inactive,inactive,–,-0.348% (inactive) and -1.3% (inactive),inactive,–,–,inactive
O=C(O)C(Cl)(Cl)Br,inactive,inactive,inactive,–,inactive,inactive,-3.52% (inactive),42.2 µM (active),-0.303% (inactive),-2.11% (inactive),inactive,–,–,inactive,inactive,–,inactive,inactive,-1.03% (inactive),inactive
CCCCCC[N+](=O)[O-],inactive,inactive,inactive,–,–,inactive,-9.74% (inactive),–,-5.04% (inactive),–,inactive,–,–,–,inactive,1.69% (inactive),inactive,inactive,1.12% (inactive),inactive
Oc1cccc(Cl)c1,inactive,inactive,inactive,inactive,inactive,inactive,0.91% (inactive),–,0.857% (inactive),-11.4% (inactive),inactive,–,–,inactive,inactive,-0.548% (inactive),inactive,inactive,2.65% (inactive),–
OCC(Cl)CCl (stereo not drawn),inactive,–,inactive,inactive,inactive,–,-13.6% (inactive),–,-0.732% (inactive),11.4% (inactive),inactive,-16%,–,inactive,–,0.192% (inactive),inactive,inactive,–,–
[O-][Cl+2]([O-])O,inactive,inactive,inactive,inactive,inactive,–,–,inactive,–,–,–,–,–,–,–,-0.919% (inactive),inactive,inactive,-2.85% (inactive),–
CC(=O)NNc1ccccc1,inactive,inactive,–,–,inactive,–,-1.14% (inactive),–,–,–,–,50%,inactive,–,–,–,inactive,–,-3.51% (inactive),–
ClCc1ccccc1,inactive,–,inactive,inactive,–,inactive,–,inactive,-2.55% (inactive),–,–,-22.1%,inactive,–,inactive,-0.661% (inactive),inactive,–,–,inactive
